CYP2C19 act: activators of human cytochrome P450 2C19; P33261; activation factor at 5 µM; recombinant CYP2C19, luciferin-H EGE luminescence; hits give high values; 0 = fully inhibited enzyme, 1 = untreated enzyme; 96,000 tested, under 10 active; AID 1025;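 active = activation factor of at least 2 at 5 µM in the primary screen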;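 note: 0 = wells with 2.5 mM tranylcypromine and 1 = vehicle-only wells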
Measles CPE: protection of cells from measles virus. protection (pct of control), % at 4 µM. 140,000 compounds, 1.5% hits. Measles virus-infected cells, CPE protection, absorbance; in the data active = protection mostly above about 24%, no sharp cut-off; inactive = mostly below about 26%
CYP2C9 activ: increases human cytochrome P450 2C9 activity | recombinant CYP2C9, luciferin-H conversion, luminescence; hits give high values; factor 1 = untreated enzyme, 0 = blocked | activation factor at 5 µM | 96,000 compounds, 1.4% hits | AID 1024;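 active = activation factor of 2 or more for CYP2C9 at a 5 µM dose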;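 note: 0 = sulfaphenazole-blocked wells and 1 = vehicle-only wells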
Target sequence (P11712 whole entry, looked up): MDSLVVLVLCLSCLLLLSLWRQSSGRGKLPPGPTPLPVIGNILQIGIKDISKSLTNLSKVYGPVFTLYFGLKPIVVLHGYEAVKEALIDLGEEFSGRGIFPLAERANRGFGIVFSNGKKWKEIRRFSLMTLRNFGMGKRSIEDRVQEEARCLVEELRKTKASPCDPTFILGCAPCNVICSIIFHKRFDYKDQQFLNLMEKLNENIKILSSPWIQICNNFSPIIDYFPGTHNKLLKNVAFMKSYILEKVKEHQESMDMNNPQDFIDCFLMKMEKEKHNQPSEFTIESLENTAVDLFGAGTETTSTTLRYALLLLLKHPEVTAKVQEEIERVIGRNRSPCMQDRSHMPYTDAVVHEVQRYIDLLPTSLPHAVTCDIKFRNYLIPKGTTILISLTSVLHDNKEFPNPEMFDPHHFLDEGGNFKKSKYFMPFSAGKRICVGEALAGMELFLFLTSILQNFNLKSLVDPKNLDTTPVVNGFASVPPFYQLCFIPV
CYP2C9 inh: blocks human cytochrome P450 2C9. P11712. 96,000 compounds, 20% hits. inhibition, % at 5 µM. CYP2C9 Supersomes, luciferin-H conversion, luminescence;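 active = blocking of liver enzyme CYP2C9 beyond about 50% at 5 µM, limit read from the data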
CYP2C19 inh: human CYP2C19 inhibition; P33261; CYP2C19 Supersomes, luciferin-H EGE luminescence, 30 min; inhibition, % at 5 µM; 96,000 compounds, 21% hits;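 active = CYP2C19 inhibition above a set limit at 5 µM in the primary screen, cut at about 50% in these data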;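 note: plate controls were negative control wells for no effect and 2.5 mM tranylcypromine positive control for full effect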
The depositor's hits bear a star; . = not tested or not shown. Sampled rows, rich in hits. Any-hit rate of the full collection: about 22%.

SMILES | CYP2C19 act | Measles CPE | CYP2C9 activ | CYP2C9 inh | CYP2C19 inh
Cc1ccc(SCc2nc(-c3ccccn3)no2)cc1 | 0.1 | 11 | 0.5 | 52* | 86*
COc1ccc(C(CNC(=O)COc2ccccc2C#N)N2CCOCC2)cc1 (stereo not drawn) | 0.6 | 8 | 0.4 | 60* | 41
CCOC(=O)c1ccc(NC(=O)c2ccccc2)cc1 | 0.9 | 15 | 1.1 | -12 | 10
CCOC(=O)CSc1nnc(CNc2cccc(Cl)c2)n1-c1ccccc1 | 0.4 | 5 | 0.7 | 27 | 56*
N#C/C(=C\c1cn(-c2ccccc2)nc1-c1ccccc1)S(=O)(=O)c1ccccc1 | . | 2 | . | . | .
CCOC(=O)c1c(NC(=O)CSc2nnc(-c3cccnc3)n2Cc2ccco2)sc(C)c1C | 0.6 | 14 | 0.3 | 66* | 43
O=C(CCC1COc2ccccc2O1)NCC1COc2ccccc2O1 (stereo not drawn) | . | 8 | . | . | .
CSc1ccccc1NC(=O)c1cc(-c2cccs2)on1 | 0.9 | 5 | 2.7* | -165 | 8
COc1ccc(C)cc1NC(=O)C1CCCN(S(=O)(=O)c2cccc3nonc23)C1 (stereo not drawn) | . | 14 | . | . | .
N#CCSc1nnc(COc2ccccc2)n1-c1ccccc1 | . | 3 | . | . | .
CCC(NC(=O)c1ccccc1NC(=O)c1ccco1)C(=O)NNC(=O)c1ccc(OC)cc1 (stereo not drawn) | . | 10 | . | . | .
COc1ccc(C(CNC(=O)c2cc(C)oc2C)N2CCOCC2)cc1 (stereo not drawn) | 0.4 | 0 | 0.9 | 8 | 60*
CCOc1ccc(NC2c3ccccc3C(=O)N2Cc2ccc3c(c2)OCO3)cc1 (stereo not drawn) | 0 | 5 | 0 | 98* | 99*
Cc1ccc(N(CC(=O)Nc2ccc(C)cn2)S(=O)(=O)c2c(C)nn(C)c2C)cc1 | 0.2 | 17 | 0.2 | 84* | 76*
CNC(=S)N1CCN(c2ccc(OC)cc2)CC1 | 0.3 | 4 | 0.8 | 15 | 70*
CSc1ccccc1NC(=O)Nc1ccc(Cl)cc1 | 0.2 | 31 | 0.5 | 53* | 85*
Cc1ccc(S(=O)(=O)NCC(=O)OCC(=O)Nc2ncc(Cl)cc2Cl)cc1 | 0.7 | 5 | 0.9 | 13 | 26
O=C(CSc1nnc(CCc2nc3ccccc3[nH]2)n1-c1ccccc1)NCc1ccco1 | 0.7 | 3 | 0.2 | 75* | 31
CN1CCN(C(=O)c2cc3ccccc3oc2=O)CC1 | 0.9 | 8 | 1 | -2 | 7
O=S(=O)(NC1CC2CCC1C2)c1ccc(Br)s1 (stereo not drawn) | 0.4 | 20 | 0.2 | 84* | 64*
O=C(CSc1nnc(-c2ccco2)c(-c2ccco2)n1)Nc1ccccc1 | 0.7 | 8 | 0.3 | 73* | 28
O=C(O)C(Cc1ccccc1)n1cccc1 (stereo not drawn) | 1 | . | 1 | -1 | -5
Cc1nn(C(C)(C)C)c(OC(=O)c2ccc3c(c2)OCO3)c1Sc1ccccc1 | 0.7 | 3 | 0.6 | 42 | 27
COc1ccc(N2CC(C(=O)Nc3ncccc3C)CC2=O)cc1 (stereo not drawn) | 1 | 14 | 0.8 | 22 | -2
N#CC1=C2SCN(Cc3ccco3)CN2C(=O)CC1c1c(F)cccc1Cl (stereo not drawn) | 1 | 5 | 0.8 | 23 | 3
SMILES | CYP2C19 act | Measles CPE | CYP2C9 activ | CYP2C9 inh | CYP2C19 inh
CCc1nn2cc(-c3ccccc3)nc2s1 | 0.1 | 10 | 0.4 | 59* | 88*
Cc1cccc(-c2noc(CN(C(=O)C(c3ccccc3)c3ccccc3)C(C)C)n2)c1 | 0.9 | 6 | 0.5 | 51* | 11
O=C(COc1ccccc1)NCC(=O)N/N=C/c1ccco1 | . | 8 | . | . | .
COCc1cc(=O)[nH]c(Nc2nc3ccc(C)cc3o2)n1 | 0.8 | 1 | 0.5 | 48 | 21
CCCc1cc(=O)oc2cc(OCC(=O)OC)cc(OCC(=O)OC)c12 | 0.5 | 5 | 0.4 | 61* | 49
C=CCNC(=O)C(C)Sc1ccc(Cl)cc1 (stereo not drawn) | 0.3 | 1 | 0.6 | 39 | 70*
CCOC(=O)N1CCN(CCC(=O)Nc2ccc(C)c(Br)c2)CC1 | 0.8 | 5 | 0.9 | 15 | 21
COc1cc(NS(=O)(=O)c2cccc3nsnc23)cc(OC)c1 | 0.1 | 10 | 0.5 | 45 | 93*
Cc1ccc(N/C=C/C(=O)C(C)(C)C)c(O)c1 | 0.9 | 7 | 0.6 | 39 | 14
O=c1cc2c(nn1Cc1ccccc1Cl)-c1ccccc1CC2 | 0 | 14 | 0.1 | 94* | 95*
O=C(CC1C(=O)NCCN1C(=O)c1ccc(F)cc1)OCc1ccccc1 (stereo not drawn) | 0.5 | 5 | 1 | 4 | 46
CC(/C=C/c1ccco1)=N/NC(=O)c1ccccc1Cl | 1.1 | 1 | 1 | 2 | -7
